# Assay outcomes: PubChem, several laboratories
# SUMO Mot1 rescue: blocks SUMOylation pathway, rescuing yeast Mot1-301 growth | S. cerevisiae Mot1-301 growth rescue, ATP luminescence, 38.5C; percent above DMSO median, 100 means doubled | growth rescue, % at 18.8 µM | 320,000 tested, 1% active;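 active means every valid replicate shows activation above 250% relative to neutral control wells; inactive means the rest, any valid replicate at or below 250%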;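 further: OY570 slx delta 5 strain wells were the positive control but not used for scaling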
# IDE cell activ: activators of human insulin-degrading enzyme in cells; 340,000 tested, 0.073% active; P14735; activation, % at 5.96 µM; AID 493087; HEK cells, FAbeta-B cleavage, fluorescence polarization; 0% vehicle, 100% cell-free pure enzyme wells;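 active means activation above the mean of all tested compounds plus 3 SD, set per screening campaign, cut at about 17% in these data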
# HDAC3 inhib: inhibitors of human histone deacetylase 3 | O15379 | recombinant HDAC3, fluorogenic peptide/trypsin coupled, fluorescence | inhibition, % at 8.3 µM | 320,000 tested, 0.15% active; in the data active means inhibition above about 26%, passing the limit was not always enough; inconclusive means no clear call, values can overlap the other calls
# Target sequence (O15379 whole entry, looked up): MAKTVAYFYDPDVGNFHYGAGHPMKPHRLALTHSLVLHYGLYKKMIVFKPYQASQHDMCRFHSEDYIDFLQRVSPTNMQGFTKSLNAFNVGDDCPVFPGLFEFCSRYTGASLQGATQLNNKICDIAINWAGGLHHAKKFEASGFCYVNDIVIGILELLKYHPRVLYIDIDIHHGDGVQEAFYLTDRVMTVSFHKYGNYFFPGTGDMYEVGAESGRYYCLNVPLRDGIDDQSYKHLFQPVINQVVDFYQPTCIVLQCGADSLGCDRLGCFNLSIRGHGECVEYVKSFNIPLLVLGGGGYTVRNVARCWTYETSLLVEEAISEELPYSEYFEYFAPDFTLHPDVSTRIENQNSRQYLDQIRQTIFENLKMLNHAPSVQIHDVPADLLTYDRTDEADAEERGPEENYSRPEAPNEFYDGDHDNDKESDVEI
# LANA-H2A inh: blocks KSHV LANA binding to histone H2A/H2B. Q9QR71. cell-free LANA-H2A/H2B peptide, fluorescence polarization. inhibition, % (concentration not given with the values). 320,000 tested, 0.6% active; in the data active means inhibition mostly above about 10%, no sharp cut-off; inactive means mostly below about 6.7%
# IDE cell inh: inhibitors of human insulin-degrading enzyme in cells. 320,000 tested, 0.41% active. HEK cells, FAbetaB cleavage, fluorescence polarization. inhibition, % at 5.59 µM. P14735;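 active means percent inhibition above the average of all tested compounds plus 3 SD, set per screening campaign, cut at about 16% in these data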;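 further: IDE supplied by intact live HEK cells; FP after avidin binding of uncleaved biotin substrate so inhibition keeps polarization high; 0% = DMSO wells and 100% = 60 µM reference IDE inhibitor Ii1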
# IDE cell inh cf: cellular human IDE inhibition, confirmation; AID 435028; shares compounds with IDE cell inh; inhibition, % at 5.59 µM; HEK cells, FAbetaB cleavage, fluorescence polarization; 1,200 tested, 51% active;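 active means mean inhibition across triplicate wells above the cutoff set by the earlier primary insulin-degrading enzyme screen, cut at about 16% in these data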;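 further: 0% = DMSO wells and 100% = 60 µM reference IDE inhibitor Ii1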
# HEK cytotox: HEK cell cytotoxicity, counter-screen for IDE inhibitors. shares compounds with IDE cell inh. HEK293 cytotoxicity, ATP luminescence. inhibition, % at 5.59 µM. 1,200 tested, 28% active. AID 449730; in the data active means inhibition above about 22%;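 further: 0% = vehicle wells and 100% = reference cytotoxic drug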
# * marks the source's active call; other numbers are inactive results; ? = inconclusive; / = no result shown. Rows were chosen to be rich in hits. Some 2.1% of all compounds tested hit in one or more screens of this group.
SMILES,SUMO Mot1 rescue,IDE cell activ,HDAC3 inhib,LANA-H2A inh,IDE cell inh,IDE cell inh cf,HEK cytotox
Cc1ccc(Cn2nnc3c(=O)[nH]c(C4CCN(S(=O)(=O)c5ccccc5F)CC4)nc32)cc1,-12,-1,1,0,-5,/,/
N#CC1=C(N)NC(=S)C(C(N)=O)C1c1ccccc1F (stereo not given),-17,-8,12,0,27*,11,6
CCc1ccc(CN2CCN(S(=O)(=O)Cc3ccccc3)CC2)cc1,8,6,8,-1,5,/,/
CCCOc1ccc(-c2c(C(=O)N/N=C(\C)COc3ccccc3)nnn2-c2nonc2N)cc1,9,-1,6,-2,20*,6,3
Cc1c(NC(=O)/C(C#N)=C/c2ccc(-c3ccc(Cl)cc3)o2)c(=O)n(-c2ccccc2)n1C,-19,-25,9,0,64*,40*,19
O=C1NC(=S)N(C(=O)c2ccc(F)cc2)/C1=C/c1ccccc1,5,-24,5,-1,28*,32*,13
Nc1ncnc2c1ncn2[C@@H]1O[C@H](CNC(=O)[C@@H]2CCCN2S(=O)(=O)c2ccc(F)cc2)[C@@H](O)[C@H]1O,/,-1,/,/,/,/,/
C=CCC1CCCC(=O)N2CCCC12 (stereo not given),/,1,/,/,/,/,/
CCCCCCCCCCCCCCC[C@@H](O)[C@@H](N)CO,/,6,/,/,/,/,/
O=C1c2ccccc2-c2onc3ccc(N4CCCC4)c1c23,/,-4,/,/,/,/,/
CCSc1ccccc1C(=O)Nc1cc(OC)c(OC)c(OC)c1,52,-9,5,1,18*,10,9
COc1cc(/C=C(\C#N)c2nc3ccccc3n2C)cc(OC)c1O,0,-175,7,-3,166*,26*,2
Cc1ccc(OCCSc2nnc(-c3cccs3)n2C)cc1,-4,-20,-5,-3,20*,8,6
CCn1c(-c2ccc(-c3ccccc3)cc2)c[nH]c1=S,14,-7,-3,-8,16*,-3,18
COc1ccc(-c2noc(CNS(=O)(=O)c3ccc(NC(C)=O)cc3)n2)cc1OC,40,4,2,-1,4,/,/
COc1ccc(Cl)cc1NC(=O)CN1CCCC1,1,1,-1,-2,0,/,/
O=C1c2cccc3cccc(c23)N1Cc1cccc(F)c1,-2,2,2,-2,-1,/,/
CCOC(=O)c1c(C)n(-c2ccc(C)cc2)c2ccc(OCC(O)CNCCCO)cc12 (stereo not given),-17,-15,0,-2,17*,10,16
Cn1c(N/N=C/c2c[nH]c3ccccc23)nc2ccccc21,2,-9,11,-5,29*,0,63*
COc1ccc(S(=O)(=O)Nc2cc3c4c(c2)CC(=O)N4CCC3)cc1C,-4,0,2,-2,-1,/,/
N#Cc1cn(CCCOc2ccccc2)c2ccccc12,-5,-3,1,-2,7,/,/
CCOC(=O)c1c(C)[nH]c(C(=O)Cn2nnc(-c3ccccc3Cl)n2)c1C,3,-19,6,5,19*,4,15
CCCCOc1ncnc2c1[nH]c1ccc(F)cc12,27,-31,4,0,30*,12,70*
Cc1ccccc1OCC(=O)NNC(=O)c1ccc2c(=O)n3c(nc2c1)CCC3,-10,3,-1,1,6,/,/
COc1cc(N)c(Cl)cc1C(=O)OCC(=O)Nc1ccc(N2CCOCC2)cc1,-3,3,-2,1,0,/,/
SMILES,SUMO Mot1 rescue,IDE cell activ,HDAC3 inhib,LANA-H2A inh,IDE cell inh,IDE cell inh cf,HEK cytotox
COC(=O)CN1CCN(C(=O)c2ccco2)CC1,96,-1,0,-3,1,/,/
COc1cc(/C=C(/C#N)c2nc3ccccc3[nH]2)ccc1OC(=O)c1ccco1,11,-93,/,-5,67*,142*,7
CCOc1cc(-c2nc3n(c(=O)c2C#N)CCS3)ccc1O,-1,-31,-7,-2,25*,41*,15
O=C(/C=C/c1cccs1)Nc1nc(-c2ccccc2)cs1,2,-7,0,3,9,/,/
CC(C)(C)c1ccc(C(=O)N/C(=C\c2cccs2)C(=O)N2CCOCC2)cc1,-14,0,9,0,2,/,/
O=C(O)CC12CC3CC(C1)CC(n1ncc(NCc4ccc(F)cc4Cl)c(Cl)c1=O)(C3)C2,136,-15,1,3,28*,21*,5
O=c1[nH]c2cc(Br)cnc2nc1/C=C(\O)c1ccc(F)cc1,338*,-50,3,-2,26*,65*,13
CC1(C(=O)N2CCC(CC3CC(c4cccc(Br)c4)=NO3)(C(=O)NCC3CCCCC3)CC2)CC1 (stereo not given),4,-1,1,-5,3,/,/
CCOc1ccc(CN(C)C(=O)c2ccc3c(c2)NC(=O)C(C)S3)cc1OC (stereo not given),-3,-2,-1,0,1,/,/
N#CC1=C(SCC(N)=O)NC(=O)CC1c1cccc2ccccc12 (stereo not given),/,5,/,/,/,/,/
Cc1ccc(CN2CCN(/N=C/c3ccc(C(=O)O)cc3)CC2)c(C)c1,4,-1,6,6,3,/,/
Cc1ccc(NC(=O)CN2C(=O)NC(C)(CC(C)C)C2=O)c(Br)c1 (stereo not given),-7,1,0,1,1,/,/
c1ccc(-c2cnnc3ccccc23)cc1,14,-6,4,-1,10,/,/
O=C(NN1C(=O)/C(=C/c2ccc(O)cc2)SC1=S)c1cccc(O)c1,-6,-104,8,-31,144*,104*,9
Cn1cnnc1SCC(=O)N1N=C2/C(=C/c3ccco3)CCCC2C1c1ccco1 (stereo not given),68,-24,5,2,17*,9,13
O=C(COC(=O)c1ccccc1C(=O)c1ccc(Cl)cc1)NCc1ccccc1,1,-3,3,3,-4,/,/
COc1cc(/C=C2/SC(=S)N(C)C2=O)ccc1OC(=O)c1ccco1,-11,-26,0,3,24*,63*,9
Cn1c(SCc2nc(-c3ccc(Cl)cc3)no2)nnc1-c1cccs1,-28,-13,7,-4,16*,8,9
CC(C)(C)NC(=O)NC(=O)CN1CCN(c2cccc(Cl)c2)CC1,-18,-29,-1,4,41*,22*,13
Nc1c(C(=O)OCC(=O)Nc2cccc([N+](=O)[O-])c2)[nH]c(=O)[nH]c1=O,-31,0,1,8,-2,/,/
Cn1nc(CC(=O)NC2CCCCCCCCCCC2)c2ccccc2c1=O,8,-4,11,-4,-1,/,/
